# High-throughput results: PubChem, The Scripps Research Institute Molecular Screening Center
# FBW7 activator – activators of human E3 ligase FBW7; AlphaScreen FBW7–phospho-cyclin E peptide binding, activator screen; normalized activity (activation), % at 26.1 µM; actives 0.13% (n = 650,000); AID 1259310; in the data active = normalized activity above about 1.9%;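 note: purified mutant Fbw7 with reduced substrate affinity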
# GPR151 activ – activators of human GPR151. Q8TDV0. PathHunter beta-arrestin GPR151 cells, luminescence. activation, % at 11.2 µM. actives 1% (n = 650,000); in the data active = activation above about 4.9%;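 note: 0% = median of compound wells and 100% = cells with positive control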
# TEAD-YAP block – TEAD-YAP interaction inhibition | AID 1259422 | inhibition, % at 9.12 µM | actives 1.4% (n = 640,000) | HEK-TIYL cells, TEAD-Gal4/YAP UAS-luciferase luminescence; in the data active = inhibition above about 32%;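 note: 0% = median of test compound wells and 100% = reference inhibitor wells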
# MITF primary – blocks human microphthalmia-associated transcription factor; AlphaScreen MITF homodimerization, bead proximity signal; inhibition, % at 2.6 µM; actives 0.91% (n = 650,000); AID 1259374; in the data active = inhibition above about 50%;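 note: 0% = vehicle wells with protein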
# Target sequence (O75030 whole entry, looked up): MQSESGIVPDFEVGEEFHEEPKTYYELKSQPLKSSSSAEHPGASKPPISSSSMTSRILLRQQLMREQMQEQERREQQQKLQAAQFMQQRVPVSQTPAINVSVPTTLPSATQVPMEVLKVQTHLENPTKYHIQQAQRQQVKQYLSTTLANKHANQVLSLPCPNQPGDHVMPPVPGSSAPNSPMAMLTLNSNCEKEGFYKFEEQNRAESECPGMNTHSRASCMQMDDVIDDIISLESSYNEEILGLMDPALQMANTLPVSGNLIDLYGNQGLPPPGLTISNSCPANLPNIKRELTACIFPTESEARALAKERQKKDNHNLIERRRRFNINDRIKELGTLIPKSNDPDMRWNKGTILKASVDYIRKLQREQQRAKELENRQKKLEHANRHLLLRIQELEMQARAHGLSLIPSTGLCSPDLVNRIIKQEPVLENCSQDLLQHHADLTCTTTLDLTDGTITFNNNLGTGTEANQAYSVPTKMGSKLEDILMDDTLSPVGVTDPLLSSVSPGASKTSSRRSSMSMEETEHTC
# MITF confirm – confirmation of human MITF inhibitors; actives 16% (n = 4,700); inhibition, % at 2.6 µM; AlphaScreen MITF homodimerization, biotin/His-MITF beads; shares compounds with MITF primary;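 active = inhibition above a cutoff derived from the DMSO control wells, cut at about 28% in these data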;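 note: 0% = MITF dimer wells with DMSO only; inhibitors lower the bead chemiluminescence by keeping MITF from dimerizing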
# AlphaScreen DR – AlphaScreen optical interference, dose response counter-screen; shares compounds with MITF primary; AlphaScreen optical interference counterscreen, cell-free; IC50, µM; actives 6% (n = 480); call rule not given here
# AS interf ctr – AlphaScreen optical interference, counter-screen | shares compounds with MITF primary | LysRS AlphaScreen counterscreen, signal interference, triplicate | inhibition, % at 2.6 µM | actives 7.6% (n = 4,700) | AID 1259376;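 active = inhibition above a cutoff derived from the DMSO control wells, cut at about 30% in these data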
# An asterisk follows results filed as active; nt = no result given. Rows were chosen to be rich in hits. Some 3.5% of all compounds tested hit in one or more screens of this group.
SMILES,FBW7 activator,GPR151 activ,TEAD-YAP block,MITF primary,MITF confirm,AS interf ctr,others
COc1ccc(CN2CCN(Cc3ccc(C)o3)CC2CCO)c(F)c1 (centres undefined),0,0,5,-2,nt,nt,
Cc1cc(Br)ccc1OCCn1cncn1,0,2,3,68*,9,12,
COc1cc(Nc2nc(NCCCN3CCCC3=O)nc3c2ncn3-c2ccsc2)cc(OC)c1OC,0,-2,14,8,nt,nt,
Cc1cc(NC(=O)COc2ccc(Cl)cc2C)no1,0,-1,-67,40,nt,nt,
Cc1ccc(OCCOCCN2CCN(C)CC2)cc1,0,0,-3,60*,8,9,
COc1ccc(CN2CCN(Cc3cccc4ccccc34)CC2)cc1,0,0,10,57*,21,19,
COc1ccc(-c2cnn3c(NCc4ccco4)ccnc23)cc1,0,0,-50,-13,nt,nt,
COc1cc(CN2CCN(C(=O)c3cc(OC)c(OC)c(OC)c3)CC2)c([N+](=O)[O-])cc1OC,0,-2,-4,36,nt,nt,
COc1ccc(C(=O)Nc2cccnc2)cc1OC,0,-1,-18,-2,nt,nt,
O=C(NN1C(=O)c2ccccc2C1=O)c1cccc(Cl)c1,0,-2,-22,5,nt,nt,
Cc1cc(C)c(OCCCCN2CCNCC2)c(Cl)c1,0,-1,-10,70*,5,0,
COc1ccccc1CNC(=O)CN1CCN(C)CC1,0,0,-6,80*,4,13,
COc1ccc(CN2CCN(CCOCCOc3ccccc3)CC2)c(OC)c1OC,-1,0,6,75*,-12,-3,
Clc1cc(CNC2CCN(Cc3ccccc3)CC2)cc2c1OCCO2,0,0,3,58*,10,10,
O=C(O)c1cccc(-n2cccc2/C=C2/NC(=O)N(c3ccc(Cl)cc3)C2=O)c1,0,0,-8,61*,36*,10,AlphaScreen DR=>6.5
C=CCNCCOCCOc1cc(C)cc(C(C)C)c1,0,2,0,64*,11,19,
Cc1cc(Br)ccc1NC(=O)c1cc2c(ccc3ccccc32)o1,0,-1,0,-4,nt,nt,
CN1C(=O)[C@H]2CN(C(=O)NC3CCCCC3)CCN2C(=O)[C@@H]1Cc1ccccc1,0,1,1,74*,69*,-11,AlphaScreen DR=>6.5
Cc1cc(CSC(=N)N)c(O)c(C)n1,-1,-1,-5,65*,82*,14,AlphaScreen DR=>6.5
O=S(=O)(O)CCc1cccc[n+]1CC(O)CO (centres undefined),0,0,4,4,nt,nt,
Cc1ccc(-c2ccc(OCCN3CCOCC3)nc2)cc1,0,1,-23,17,nt,nt,
c1ccc(C2=NN(c3ccccc3)C(c3ccccc3)=NN2c2ccccc2)cc1,0,2,-6,8,nt,nt,
O=C(O)COc1ccc(N2C(=O)C(=O)/C(=C(\O)c3ccccc3)C2c2cccc(F)c2)cc1 (centres undefined),0,-1,-8,13,nt,nt,
O=C(CCn1c2ccccc2c2ccccc21)NNC(=S)NCc1ccco1,0,0,-7,-6,nt,nt,
NC(=O)c1ccccc1NC(=S)NC(=O)/C=C/c1ccco1,0,1,41*,54*,70*,-1,AlphaScreen DR=>6.5
SMILES,FBW7 activator,GPR151 activ,TEAD-YAP block,MITF primary,MITF confirm,AS interf ctr,others
O=C(CN1CC(=O)Oc2ccccc21)Oc1ccc(F)cc1,0,0,0,69*,3,3,
CS(=O)(=O)N(CC(=O)Nc1ccc(F)cc1)c1ccc(Oc2ccccc2)cc1,1,1,-22,68*,7,16,
COc1ccc2c3c(cccc13)C(=O)N(C)C2=O,0,0,-5,67*,76*,1,AlphaScreen DR=>6.5
COc1cccc(-c2ccc(=O)n(CC(=O)NCC3CCCO3)n2)c1 (centres undefined),0,-1,3,51*,14,11,
N#C/C(=C\c1nn(-c2ccccc2)c(N)c1C#N)c1ccco1,0,0,-57,59*,83*,-6,AlphaScreen DR=>6.5
CCOC(=O)N1CCN(C(=O)CN2CCC(Cn3cnc4ccccc43)CC2)CC1,0,0,29,76*,13,19,
CCOc1cc(C=C2C(=O)NC(=O)NC2=O)cc(Br)c1O,0,0,1,7,nt,nt,
O=C(N/N=C/c1c(F)cccc1Cl)c1ccco1,0,-1,-53,11,nt,nt,
COc1cc(OC)c(OC)cc1CN1CCN(Cc2ccc(SC)cc2)CC1,1,-1,6,52*,4,-2,
COc1ccc(CN2CCN(Cc3ccco3)CC2)cc1OCc1ccccc1,0,0,1,60*,8,8,
CC(=O)c1cccc(NC(=S)NCCn2cc(Cl)cn2)c1,0,1,2,68*,13,9,
C=CCNCCOCCOc1cccc(Br)c1,0,-1,0,60*,2,4,
COc1ccccc1/C=C(/C#N)C(=O)Nc1ccc(O)cc1,0,1,10,-9,nt,nt,
Cc1cc(Cl)c(OCCN2CCNCC2)c(Br)c1,0,3,-13,76*,-5,-7,
c1ccc(Oc2cccc(OCCOCCn3cncn3)c2)cc1,0,-2,-10,72*,-5,-9,
Cc1nc2n(C)c3ccccc3n2c1C(=O)NN,2,0,54*,95*,1,2,
Cc1ccc(-c2n[nH]c(C(C)NC(=O)N3CCCC3)n2)cc1 (centres undefined),0,0,-1,1,nt,nt,
Ic1ccc(Nc2nc3nonc3nc2N2CCCCC2)cc1,0,1,4,12,nt,nt,
CC(C)N1CCN(Cc2ccc(OCc3ccccc3)cc2)CC1CCO (centres undefined),0,-1,-3,9,nt,nt,
Cc1ccc(C(C)C)cc1OCCN1CCOCC1,0,0,14,51*,-11,-7,
FC(F)(F)c1cccc(NCc2cn3ccccc3n2)c1,0,0,-24,1,nt,nt,
Cn1c(=O)cc(SCC(=O)NC2CCN(Cc3ccccc3)CC2)c2ccccc21,0,2,-7,-10,nt,nt,
COc1cc(OC)c(OC)cc1CN1CCN(Cc2ccccc2F)CC1,0,0,-2,77*,3,12,
CN(CCc1ccccn1)Cc1ccc(F)cc1,0,-1,-4,78*,33*,17,AlphaScreen DR=>6.6
COc1ccc(C(CC(=O)O)NC(=O)c2ccc(Cl)c(Cl)c2)cc1OC (centres undefined),0,-1,7,16,nt,nt,
Cc1ccc2nc(-c3cc(N)ccc3Cl)oc2c1,0,-6,-26,-7,nt,nt,
